The values that follow come from PMC11062922 (Nature Chemical Biology, 2023).

Common to all, as to parameters: species or system human, MV4-11 + K-562 + COLO205 + SK-N-BE2 + OVCAR-8
The subject of one experiment is AURKB. As to conditions: read-out: apparent Kd, compound concentrations: 100 nM and 1000 nM (sheet 'Samples'), n = 1.
The subject of a further experiment is EIF2AK1. The settings on record: read-out: apparent Kd, compound concentrations: 100 nM and 1000 nM (sheet 'Samples'), n = 1.
The test system of a further experiment is STK4. The settings on record: read-out: apparent Kd, compound concentrations: 100 nM and 1000 nM (sheet 'Samples'), n = 1.
Another experiment relates to BMP2K. The settings on record: read-out: apparent Kd; compound concentrations: 100 nM and 1000 nM (sheet 'Samples'), CATDS: 7.6838434423815494E-2; n = 1.
In a further experiment the test system is CDKL5. As to conditions: read-out: apparent Kd; compound concentrations: 100 nM and 1000 nM (sheet 'Samples'), CATDS: 7.5707148377712405E-2; n = 1.
Another experiment relates to FLT3. The settings on record: read-out: apparent Kd, compound concentrations: 100 nM and 1000 nM (sheet 'Samples'), n = 1.
A further experiment deals with GSK3A. The settings on record: read-out: apparent Kd; compound concentrations: 100 nM and 1000 nM (sheet 'Samples'), CATDS: 8.1333822841740205E-2; n = 1.
A further experiment concerns GSK3B. The settings on record: read-out: apparent Kd; compound concentrations: 100 nM and 1000 nM (sheet 'Samples'), CATDS: 7.5519353695847294E-2; n = 1.
In another experiment the test system is HSPE1. As to conditions: read-out: apparent Kd; compound concentrations: 100 nM and 1000 nM (sheet 'Samples'), CATDS: 0.31901289007405398; n = 1.
Another experiment has as its system ICK. The settings on record: read-out: apparent Kd, compound concentrations: 100 nM and 1000 nM (sheet 'Samples'), n = 1.
A further experiment relates to JAK1. As to conditions: read-out: apparent Kd; compound concentrations: 100 nM and 1000 nM (sheet 'Samples'), CATDS: 9.4979881318968506E-2; n = 1.
In another experiment the test system is MAPK9. The settings on record: read-out: apparent Kd; compound concentrations: 100 nM and 1000 nM (sheet 'Samples'), CATDS: 5.8843363107673401E-2; n = 1.
The subject of a further experiment is NUAK1. As to conditions: read-out: apparent Kd; compound concentrations: 100 nM and 1000 nM (sheet 'Samples'), CATDS: 6.5408557388510299E-2; n = 1.
Another experiment deals with PGK1. As to conditions: read-out: apparent Kd; compound concentrations: 100 nM and 1000 nM (sheet 'Samples'), CATDS: 0.33349072490792903; n = 1.
The next experiment relates to PKM. The settings on record: read-out: apparent Kd; compound concentrations: 100 nM and 1000 nM (sheet 'Samples'), CATDS: 6.2556323198701705E-2; n = 1.
The test system of the next experiment is AXL. As to conditions: read-out: apparent Kd; compound concentrations: 100 nM and 1000 nM (sheet 'Samples'), CATDS: 0.14940898802630401; n = 1.
A further experiment has as its system CLK1. The settings on record: read-out: apparent Kd; compound concentrations: 100 nM and 1000 nM (sheet 'Samples'), CATDS: 0.22469270721715301; n = 1.
Another experiment relates to CLK2. As to conditions: read-out: apparent Kd; compound concentrations: 100 nM and 1000 nM (sheet 'Samples'), CATDS: 0.32192475407013899; n = 1.
The subject of a further experiment is CLK4. As to conditions: read-out: apparent Kd; compound concentrations: 100 nM and 1000 nM (sheet 'Samples'), CATDS: 0.19159631348183601; n = 1.
A further experiment relates to NTRK1. The settings on record: read-out: apparent Kd; compound concentrations: 100 nM and 1000 nM (sheet 'Samples'), CATDS: 0.180805132487488; n = 1.
The subject of the next experiment is DCTPP1. As to conditions: read-out: apparent Kd; compound concentrations: 100 nM and 1000 nM (sheet 'Samples'), CATDS: 8.7325060780524003E-2; n = 1.
The next experiment has as its system DDR2. As to conditions: read-out: apparent Kd; compound concentrations: 100 nM and 1000 nM (sheet 'Samples'), CATDS: 8.3380311484054601E-2; n = 1.
Another experiment concerns FLT4. As to conditions: read-out: apparent Kd; compound concentrations: 100 nM and 1000 nM (sheet 'Samples'), CATDS: 9.3314690514963106E-2; n = 1.
Another experiment has as its system PDGFRB. As to conditions: read-out: apparent Kd; compound concentrations: 100 nM and 1000 nM (sheet 'Samples'), CATDS: 0.111791794909036; n = 1.
The next experiment concerns PI4KB. As to conditions: read-out: apparent Kd; compound concentrations: 100 nM and 1000 nM (sheet 'Samples'), CATDS: 0.119169210644034; n = 1.
The test system of a further experiment is PIK3CD. As to conditions: read-out: apparent Kd; compound concentrations: 100 nM and 1000 nM (sheet 'Samples'), CATDS: 0.38237858605116598; n = 1.
In a further experiment the test system is TAOK1. As to conditions: read-out: apparent Kd; compound concentrations: 100 nM and 1000 nM (sheet 'Samples'), CATDS: 9.5219877084068302E-2; n = 1.
The subject of another experiment is BUB1. The settings on record: read-out: apparent Kd; compound concentrations: 100 nM and 1000 nM (sheet 'Samples'), CATDS: 0.15968057437579899; n = 1.
For a further experiment, the system named is CAMK2B. As to conditions: read-out: apparent Kd; compound concentrations: 100 nM and 1000 nM (sheet 'Samples'), CATDS: 0.32138183230231099; n = 1.
The test system of another experiment is FN3K. The settings on record: read-out: apparent Kd; compound concentrations: 100 nM and 1000 nM (sheet 'Samples'), CATDS: 0.15794853926882399; n = 1.
In another experiment the test system is MAPKAPK2. The settings on record: read-out: apparent Kd; compound concentrations: 100 nM and 1000 nM (sheet 'Samples'), CATDS: 0.25784854376508698; n = 1.
The subject of another experiment is STK3. The settings on record: read-out: apparent Kd; compound concentrations: 100 nM and 1000 nM (sheet 'Samples'), CATDS: 0.22390025297111801; n = 1.

Structures are written as SMILES. Like-named read-outs stand apart in the source and are kept apart here.

Take `Cn1cc(-c2ccc3c(c2)CCN3C(=O)Cc2cccc(F)c2)c2c(N)ncnc21` [GSK2603358A]: the potency estimated from few doses was 1280 nM with AURKB (CATDS: 0.35952241449560002), 1070 nM in the experiment with EIF2AK1 (CATDS: 0.39682644993145699) and 2430 nM in the experiment on STK4 (CATDS: 0.27037703695169801).
In the case of `Cc1ccc2c(c1)c(C1=C(c3cn(C)c4ccccc34)C(=O)NC1=O)cn2C` [RO0317510-000], the potency estimated from few doses was 783 nM with BMP2K; 815 nM with CDKL5; 449 nM with FLT3 (CATDS: 9.6631146746451402E-2); 676 nM with GSK3A; 820 nM in the experiment with GSK3B; 48.4 nM with HSPE1. Moreover, the potency estimated from few doses in the experiment with ICK (CATDS: 5.8957301425707501E-2) is 1800 nM; in the experiment with JAK1, 467 nM; in the experiment on MAPK9, 1810 nM; with NUAK1, 1250 nM; in the experiment on PGK1, 45.2 nM; with PKM, 1450 nM.
With `CC(C)S(=O)(=O)N1CCN(Cc2ccc3c(c2)nc(NC(=O)c2ccsc2)n3C[C@H](O)c2ccccc2)CC1` [GW635815X], the potency estimated from few doses was 1630 nM with AXL; 606 nM with CLK1; 328 nM in the experiment on CLK2; 843 nM with CLK4; 964 nM in the experiment with NTRK1.
On to `Cn1ccc2ncnc(Oc3ccc(NC(=O)Nc4ccccc4)cc3)c21` [TPKI-69], for which the potency estimated from few doses in the experiment on AURKB (CATDS: 0.138800296841457) was 695 nM; in the experiment on DCTPP1, 2030 nM; with DDR2 it was 2350 nM; in the experiment with FLT3 (CATDS: 0.108927417624357), 1150 nM; in the experiment on FLT4, 1680 nM; in the experiment with PDGFRB, 1080 nM. Moreover, the potency estimated from few doses was 943 nM in the experiment with PI4KB, 142 nM in the experiment on PIK3CD and 1600 nM with TAOK1.
Regarding `CSc1ccc(-c2nc3n(c2-c2ccncc2)CCC3)cc1` [SKF-105561], the potency estimated from few doses in the experiment on BUB1 is 2300 nM; with CAMK2B it was 557 nM; with FN3K, 2370 nM; in the experiment with ICK (CATDS: 0.184620648021635), 1580 nM; with MAPKAPK2, 803 nM.
Take `COc1cccc(CC(=O)N2CCc3cc(-c4cn(C)c5ncnc(N)c45)ccc32)c1` [GSK2608899A]: the potency estimated from few doses was 1340 nM with AURKB (CATDS: 0.23694703885971399), 1050 nM with EIF2AK1 (CATDS: 0.26763431459408499), 1510 nM in the experiment with STK3 and 966 nM in the experiment with STK4 (CATDS: 0.27956924002989397).
